# A selection: hits, their analogues and other compounds. The true share with any hit is near 1.1%.
# CaV13 ICDI inh = Disruptors of the CACNA1D IQ motif to Ca2+-dependent inactivation inhibitor domain association, primary screening, Förster resonance energy transfer in intact living …. HEK cells, CFP/YFP FRET ICDI-IQ, plate reader, 10 min; percent FRET-ratio fall versus neutral wells. inhibition, % at 12.3 µM. hit rate 0.098% among 340,000. AID 743397;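 active = mean replicate inhibition of at least 30% and at least 1% of replicates passing that level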;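 note: 0% = median of the neutral control wells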
# Exocytosis inh = lytic granule exocytosis inhibition. TALL-104 LAMP-1 surface exposure, flow cytometry; cells stimulated with thapsigargin and PMA. inhibition, % at 10 µM. hit rate 0.66% among 360,000. AID 651702;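 active = inhibition above about 55%, limit read from the data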
# ABCB6 inh 2 = inhibitors of human ABC transporter ABCB6 | Q9NP58 | AID 602162 | fluorescence ratio to DMSO, % at 10 µM | hit rate 0.19% among 360,000 | K562-ABCB6 porphyrin accumulation, flow cytometry, 1 h; hits give low values;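 active = fluorescence ratio to DMSO below 75%, the collection mean minus 3 SD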;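 note: signal is porphyrin accumulated inside mitochondria; 100% equals median channel fluorescence of DMSO control wells; lower ratio means ABCB6 inhibition with less porphyrin fluorescence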
# Target sequence (Q9NP58 whole entry, looked up): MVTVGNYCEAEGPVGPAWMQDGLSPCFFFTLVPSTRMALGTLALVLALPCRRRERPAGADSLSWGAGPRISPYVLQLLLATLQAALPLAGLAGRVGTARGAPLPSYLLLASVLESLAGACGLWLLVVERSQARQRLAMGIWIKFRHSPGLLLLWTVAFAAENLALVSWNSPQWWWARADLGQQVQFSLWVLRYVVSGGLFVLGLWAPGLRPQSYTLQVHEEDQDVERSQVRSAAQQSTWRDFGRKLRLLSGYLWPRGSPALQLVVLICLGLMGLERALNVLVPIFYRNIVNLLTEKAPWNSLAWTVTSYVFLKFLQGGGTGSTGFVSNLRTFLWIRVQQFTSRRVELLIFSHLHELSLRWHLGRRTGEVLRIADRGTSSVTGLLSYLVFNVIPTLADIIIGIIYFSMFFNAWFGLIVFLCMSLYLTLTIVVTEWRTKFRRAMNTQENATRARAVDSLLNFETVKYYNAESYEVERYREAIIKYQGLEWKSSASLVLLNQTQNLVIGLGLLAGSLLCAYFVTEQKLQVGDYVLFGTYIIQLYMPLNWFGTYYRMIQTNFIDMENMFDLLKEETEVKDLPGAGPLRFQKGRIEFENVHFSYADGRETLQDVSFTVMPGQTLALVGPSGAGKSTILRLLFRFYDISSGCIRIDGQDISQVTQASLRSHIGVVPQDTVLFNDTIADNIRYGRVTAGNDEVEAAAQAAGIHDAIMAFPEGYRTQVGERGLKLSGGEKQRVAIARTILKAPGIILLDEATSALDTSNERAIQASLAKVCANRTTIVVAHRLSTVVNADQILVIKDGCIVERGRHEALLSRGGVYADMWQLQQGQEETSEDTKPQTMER
# VLA-4 inh = inhibition in a human VLA-4 binding assay | inhibition, % (about 7 µM as worked out from the volumes in the protocol) | hit rate 0.2% among 330,000 | P13612 | VLA-4 expressing cells, ligand binding flow cytometry; in the data active = inhibition above about 50%
# Active calls of the source: *; . = no result given; + = active, no number; ! = repeats disagree.
SMILES,CaV13 ICDI inh,Exocytosis inh,ABCB6 inh 2,VLA-4 inh
Cn1cccc1/C=C1\SC(=Nc2ccccc2)NC1=O,3,56*,102,4
COc1ccc(S(=O)(=O)N2CCCc3nc(-c4ccccc4)ccc32)cc1,-4,.,.,.
CN(C)CCNc1ncnc2c1sc1nc(N3CCCC3)c3c(c12)CC(C)(C)OC3,-5,49,97,5
CCn1nc(C)c(Br)c1C(=O)Sc1ccccc1Cl,-4,69*,96,-3
Cc1noc(NS(=O)(=O)c2ccc(NC(=O)c3ccc(Cl)c(S(=O)(=O)N(C)c4ccccc4)c3)cc2)c1C,.,-2,100,.
COc1ccc(C2C3=C(CCCC3=O)N(CC(=O)O)C3=C2C(=O)CCC3)cc1Cl,+,4,102,25
COc1ccc(-c2cnc[nH]2)cc1,-5,0,102,9
NS(=O)(=O)c1ccc(NC(=O)Nc2ccc(S(N)(=O)=O)cc2)cc1,-5,-2,97,3
CC1C(=O)C(C)C(c2ccccc2)N(N=O)C1c1ccccc1 (stereo not given),-7,0,96,.
Cn1nc(C(F)(F)F)c(-c2cccc(C(F)(F)F)c2)c1NC(=O)c1ccco1,-21,7,100,1
COCC(=O)N1CCN(c2nc3ccccc3o2)CC1,7,-5,98,9
COc1cccc(NC(=O)CSc2nc3c([nH]c4ccccc43)c(=O)n2C)c1,-4,0,104,60*
Cc1c(C=O)c2ccccn2c1C(=O)c1cccs1,32*,0,100,-5
Cc1ccc(NS(=O)(=O)c2ccc3c(c2)CC(=O)N3)c(C)c1,-7,2,100,2
COC(=O)C1=C(C)N(C)C(=NCC2CC2)NC1c1ccc(Cl)cc1 (stereo not given),-4,.,.,.
O=C1CC(Sc2nnc(-c3ccccc3)o2)C(=O)N1c1ccccc1 (stereo not given),-5,66*,109,-2
COc1ccc(OC)c2sc(N(CCCN(C)C)C(=O)c3ccc(S(=O)(=O)N4CCc5ccccc5C4)cc3)nc12,.,.,.,53*
Cc1cc2c(nc1C)CCCN2Cc1ccc(Br)cc1,-9,.,.,.
Brc1ccc2c(c1)OCCOCCOc1cc(Br)ccc1OCCOCCOCCO2,.,60*,93,13
Cc1ccccc1-c1nc(S(=O)(=O)c2ccc(Br)cc2)c(NCc2cccnc2)o1,-7,76*,87,9
CSc1cccc(CNC(=O)C2CCC(=O)N(CC3CCCCC3)C2)c1 (stereo not given),-6,2,99,-8
C[C@H](O)[C@@H]1C(=O)N2CCc3c([nH]c4c(-c5ccccc5)cccc34)[C@@H]2C[C@@H]1N(C)C(=O)NC1CCCCC1,-9,.,.,.
CCN(CC)S(=O)(=O)c1ccc(Oc2ccc(S(=O)(=O)N(CC)CC)cc2)cc1,-3,-7,95,32
CCOC(=O)C1CCCN(C(=O)Cn2sc3nc(C)cc(C)c3c2=O)C1 (stereo not given),.,84*,100,-16
COc1ccc(CNC(=O)C(c2ccc(C)o2)N(C(=O)c2snc(C(N)=O)c2N)c2ccccc2OC)cc1 (stereo not given),-3,73*,98,10
SMILES,CaV13 ICDI inh,Exocytosis inh,ABCB6 inh 2,VLA-4 inh
O=C(O)C(=Cc1cccc([N+](=O)[O-])c1)c1ccccc1,-6,-8,91,.
O=c1n(S(=O)(=O)c2cccc3cccnc23)c2ccccc2n1S(=O)(=O)c1cccc2cccnc12,-8,68*,99,18
COc1ccccc1NS(=O)(=O)c1cc(NC(=O)CCNC(C)=O)ccc1C,151*,-4,98,11
Cc1ccc(C(C(=O)NCc2ccc(F)cc2)N(Cc2ccco2)C(=O)c2snc(C(N)=O)c2N)o1 (stereo not given),-3,74*,96,9
Cc1ccc(NC(=O)Cn2c(O)c(N=NC(N)=O)c3ccccc32)cc1,6,1,94,4
Cc1cc(F)ccc1-c1cc(C(=O)NCc2ccc(C(F)(F)F)cc2)[nH]n1,-8,-6,91,.
O=S(=O)(NNc1nccc(C(F)(F)F)n1)c1cccc(Cl)c1Cl,-5,83*,94,6
CC1=C(c2ccccc2)CCC1=O,-11,80*,100,20
O=C(N1CCOCC1)C12CCC3CC(CC(C3)C1)C2,0,1,96,7
COc1ccccc1NC(=O)c1cc2c(CO)cnc(C)c2oc1=Nc1ccccc1,-18,81*,91,-1
Cc1sc2c3ccsc3ccc2[n+]1C,-4,56*,102,-2
Cc1ccc(NC(=O)Nc2cc(Cl)ccc2C2COC(=O)C2=N)cc1 (stereo not given),-5,-1,95,55*
Cc1cc(CNC(=O)Cn2nc(C)c([N+](=O)[O-])c2C)c2ccccc2n1,-6,58*,106,21
CC(/C=C/c1ccco1)=N\NC(=O)CNc1ccc2ccccc2c1,1,100*,98,4
COc1ccccc1-n1c([S-])c(C(=O)Nc2ccccc2C(F)(F)F)[n+]2ccc(C(=O)NCCO)cc12,-3,63*,102,21
CCN(CC)CCn1c(SCC(=O)Nc2cccc(OC)c2)nc2c(sc3ccccc32)c1=O,-18,69*,95,8
COC(=O)c1cc2c(c3c4cc(OC)ccc4n(S(=O)(=O)c4cccc(C)c4)c13)C(=O)N(Cc1ccc(N(C)C)cc1)C2,-4,.,.,.
CCn1c(=N)c(C(=O)NC)cc2c(=O)n3cccc(C)c3nc21,.,0,100,.
O=C(CSc1nc(-c2ccc(Cl)cc2)cs1)Nc1cccc([N+](=O)[O-])c1,-5,65*,99,3
CC1=NN(c2ccccc2)C(=O)/C1=C\c1cn(-c2ccccc2)nc1C,-17,-1,92,9
O=C(N/N=C/c1cc(Br)c(O)c(Br)c1O)c1cccnc1,-6,65*,97,6
O=C(CC1CCCC1)N[C@H](C(=O)N1CCC[C@H]1C(=O)NCc1ccccc1)c1ccccc1,-6,.,.,.
COC(=O)[C@]12C[C@H](CC(=O)NCc3ccc(OC)c(OC)c3)C(=O)N(CCc3ccc(OC)c(OC)c3)C1=C[C@H](C(C)(C)C)O[C@@H]2C,-4,.,.,.
CCOC(=O)c1cn(Cc2ccccc2)c(C(=O)OC(C)(C)C)c1O,-8,16,97,20
O=C(O)CCCN1C(=O)/C(=C/c2ccc(-c3nc4ccccc4s3)o2)SC1=S,.,66*,63*,3
CCc1cccc(NC(=O)Cn2ncn3c(cc4ccccc43)c2=O)c1,-9,-5,100,26
Cc1cccn2c(=O)c3cc(C(=O)NCc4ccc(F)cc4)c(=N)n(CCCN4CCOCC4)c3nc12,116*,28,97,.
COc1ccccc1-c1cccc2c3c([nH]c12)[C@@H]1C[C@H]2[C@@H](C(=O)N1CC3)[C@H](C)ON2C,-5,.,.,.
COc1ccc(/C=C(\C#N)C(=O)N2COCC2(C)C)cc1,-20,56*,90,5
O=[N+]([O-])c1ccc(S(=O)(=O)c2cccc(C(F)(F)F)c2)nc1,.,60*,100,25
